Assay outcomes: PubChem, National Center for Advancing Translational Sciences (NCATS)
PLK1 PBD block = inhibitors of human PLK1 polo-box domain binding. P53350. Plk1 PBD binding of FITC phosphopeptide, fluorescence polarization. Potency, µM, hits mostly inhibitors. hit rate 2.8% among 360,000. AID 720504; further: series mostly up to about 57 µM; nearly all actives have a fitted effect of over 65% in size
BAZ2B inh = BAZ2B (human) inhibition. Q9UIF8. AlphaScreen BAZ2B-H3K14Ac peptide displacement. Potency, µM (series often up to 114 µM), hits mostly inhibitors. hit rate 4.4% among 360,000; further: nearly all actives have a fitted effect of over 60% in size
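AlphaScreen displacement of biotin-H3(5-23)K14Ac peptide (50 nM final) from BAZ2B (50 nM final) in PBS pH 7.4, 0.01% Tween-20; complex preformed 30 min RT, then compounds (top 110 uM) 30 min RT, beads 20 min dark.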
ALOX12 inh = inhibitors of human 12S-lipoxygenase ALOX12 | Potency, µM (top dose mostly 108 µM), usual class: inhibitors | AID 1671190 | P18054 | hit rate 1.1% among 580,000 | purified 12hLO, xylenol orange hydroperoxide absorbance
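Hydroperoxide product was detected by ferrous iron/xylenol orange as the 573 to 405 nm absorbance ratio. Arachidonic acid at 40 uM (final) was turned over for 30 min at room temperature by 150 nM human 12hLO, pH 7.0 Hepes buffer, after 15 min compound preincubation.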
HP1b chromo inh = blocks HP1-beta chromodomain binding to methylated histone tails; AlphaScreen HP1-beta / biotin-H3K9me3 peptide binding; Potency, µM (titrated, usually from 114 µM), hits mostly inhibitors; hit rate 0.56% among 390,000; further: nearly all actives have a fitted effect of over 70% in size
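Compound inhibition of the preformed complex between 50 nM HP1-beta and 50 nM biotinylated H3K9me3 peptide was read by AlphaScreen. Buffer was PBS pH 7.4 with 0.01% Tween-20. Incubations ran 30 min at room temperature, with 10 ug/mL donor/acceptor beads.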
G9a inh = G9a (human) methyltransferase inhibition; Q96KQ7; G9a H3K9 monomethylation, AlphaScreen, 2 h; Potency, µM (doses to about 102 µM), most hits filed as inhibitors; hit rate 8.8% among 350,000; AID 504332; further: nearly all actives have a fitted effect of over 75% in size
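Quantitative HTS format: methyltransferase activity on a biotin-tagged H3K9 peptide is measured by AlphaScreen, using a rabbit anti-monomethyl-H3K9 antibody with streptavidin donor and anti-IgG acceptor beads. Final levels are 20 nM enzyme, 500 nM peptide, 20 uM SAM; 2 h RT.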
JMJD2A Tudor inh = JMJD2A Tudor domain (human) inhibition | AlphaScreen JMJD2A-Tudor / H3K4me3 peptide binding | Potency, µM (series often up to 114 µM), actives largely listed as inhibitors | hit rate 4.4% among 390,000 | AID 504339; further: nearly all actives have a fitted effect of over 50% in size
Target sequence (O75164 whole entry, looked up, the tested form may be a part): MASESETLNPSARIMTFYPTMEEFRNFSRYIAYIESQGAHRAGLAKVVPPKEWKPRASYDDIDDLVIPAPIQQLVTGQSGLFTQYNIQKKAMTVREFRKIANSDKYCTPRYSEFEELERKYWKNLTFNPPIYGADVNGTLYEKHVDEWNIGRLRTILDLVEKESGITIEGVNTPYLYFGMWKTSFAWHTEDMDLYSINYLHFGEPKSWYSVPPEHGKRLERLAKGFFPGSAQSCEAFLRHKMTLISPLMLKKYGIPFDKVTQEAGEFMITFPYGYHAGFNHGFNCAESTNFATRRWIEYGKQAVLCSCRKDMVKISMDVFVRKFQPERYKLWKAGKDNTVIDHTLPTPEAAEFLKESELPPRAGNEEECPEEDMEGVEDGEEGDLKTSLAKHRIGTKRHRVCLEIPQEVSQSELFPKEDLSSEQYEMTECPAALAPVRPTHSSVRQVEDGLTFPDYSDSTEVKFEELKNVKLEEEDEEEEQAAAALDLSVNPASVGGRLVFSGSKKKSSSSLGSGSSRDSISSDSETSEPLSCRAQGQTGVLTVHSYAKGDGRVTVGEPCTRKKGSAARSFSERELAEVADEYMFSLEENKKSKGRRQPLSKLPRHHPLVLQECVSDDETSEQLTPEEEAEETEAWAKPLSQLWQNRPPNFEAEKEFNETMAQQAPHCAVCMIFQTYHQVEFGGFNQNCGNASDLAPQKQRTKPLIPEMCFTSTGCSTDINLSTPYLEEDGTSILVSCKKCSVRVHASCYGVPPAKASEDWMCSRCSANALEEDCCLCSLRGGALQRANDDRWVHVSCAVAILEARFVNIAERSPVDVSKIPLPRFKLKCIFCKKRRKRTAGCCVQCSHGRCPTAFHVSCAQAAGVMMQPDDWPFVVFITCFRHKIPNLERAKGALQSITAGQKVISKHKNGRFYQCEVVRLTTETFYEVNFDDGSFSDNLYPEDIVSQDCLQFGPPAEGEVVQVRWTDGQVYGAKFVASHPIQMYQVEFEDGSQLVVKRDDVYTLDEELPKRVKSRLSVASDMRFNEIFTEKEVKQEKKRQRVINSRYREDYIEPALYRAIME
Hits are given with their value; - = inactive; ? = inconclusive; . = not tested or not shown; ! = not active in a repeat; [ ] = remark or other dose. Most compounds without a hit are left out; they make up all but 9% or so of the library. The call rests on the fitted dose curve; in most records, active means well fitted curve in the direction sought with a large enough effect; inconclusive means small, poorly fitted or top-dose-only effect, or another doubt; inactive means no such curve, though single readings can be large; an effect the other way counts as inactive or inconclusive.

SMILES | PLK1 PBD block | BAZ2B inh | ALOX12 inh | HP1b chromo inh | G9a inh | JMJD2A Tudor inh
O=C1NC(=S)S/C1=C\c1ccc(SCc2ccccc2)o1 | 26.7µM | 50.1µM | 12.6µM | ? | ? | 25.1µM
CCCc1ncc(C(O)c2ccc(OC)cc2)n1C (configuration not stated) | - | - | - | - | - | -
O=C(O)c1cc2ncc(-c3[nH]ncc3[N+](=O)[O-])cn2n1 | - | - | - | - | - | 79µM
COc1ccc(C2(c3ccc(O)cc3O)CC(c3ccccc3Cl)NC(=S)N2)cc1 (configuration not stated) | - | 28µM | 18µM | ? | ? | 50µM
CCOc1ccc(N2CC(=O)N/C2=N\c2nc(C)cc(C)n2)cc1 | - | - | ? | - | 56.2µM | ?
O=C(CSc1ncccn1)N/N=C/c1ccccc1[N+](=O)[O-] | - | . | - | - | - | -
Cc1cc(=O)n(CC(=O)Nc2ccccc2C)c(-c2ccc(Cl)cc2)n1 | . | . | - | . | . | .
COC(=O)NCC1(C)CC(NC(=O)OC)CC(C)(C)C1 (configuration not stated) | - | - | - | - | ? | -
CCN(C1CCOCC1)C1CN(C(=O)c2cnccn2)C1 | . | . | - | . | . | .
c1ccc(SSc2ccccn2)nc1 | 0.67µM | . | . | ? | . | 4µM
CCOC(=O)c1c(NC(=O)c2c(C(=O)O)cccc2[N+](=O)[O-])sc2c1CCCC2 | 12µM | - | - | ? | 8.9µM | ?
COc1cccc(NC(=S)N(Cc2ccc(Cl)cc2)Cc2ccc(C(=O)O)cc2)c1 | ? | - | 39.8µM | - | 50.1µM | -
Cc1cc(O)c(C=Nc2ccc(N3CCOCC3)cc2)c(C)c1Cl | - | ? | ? | - | 8.91µM | -
COc1ccc(NC(=O)Nc2nnc(CC(=O)Nc3ccccc3)s2)cc1 | - | - | ? | - | - | -
COCCN1C(=O)N(c2cccc(OC)c2)C(=O)C1CC(=O)Nc1ccc(OC)cc1 (configuration not stated) | - | - | - | - | - | -
O=C(CCCNC(=O)c1ccc(Cl)cc1)Nc1ncccc1O | - | ? | - | - | - | -
Cc1ccc(-c2cn(-c3ccccc3)c(=S)[nH]2)cc1C | 29.9µM | 31.6µM | 35.5µM | ? | 44.7µM | ?
Cc1ccc(C(=O)Nc2cccnc2)cc1S(=O)(=O)N1CCCCC1 | 17µM | - | - | ? | - | -[11.4 µM]
COc1cc(/C=N/Nc2nc(-c3ccc(S(=O)(=O)N(C)C)cc3)cs2)ccc1O | - | - | - | - | 14µM | -
CCCCOc1nc2ccccc2nc1C(C#N)C(=O)NC1CCCCC1 (configuration not stated) | 26.7µM | - | - | - | - | -[11.4 µM]
Cc1nn2c(c1-c1ccnn1C(C)C)N(C(=O)C(C)C)CCC2 | . | . | - | . | . | .
Cc1ccc(-n2nc(CO)c(C(=O)NCCCc3ccccc3)n2)cc1 | . | - | ? | - | - | -
Cc1cc(C(=O)N2CCN(c3ncccn3)CC2)cs1 | - | - | - | - | -[12.7 µM] | -
COc1ccc(N2CCN(c3ncnc4c3cnn4-c3ccc(C)cc3C)CC2)cc1 | - | - | - | - | -[12.7 µM] | -
COc1cc(/C=N/NC(=O)c2cccc([N+](=O)[O-])c2)cc(OC)c1O | - | - | - | - | ? | -
SMILES | PLK1 PBD block | BAZ2B inh | ALOX12 inh | HP1b chromo inh | G9a inh | JMJD2A Tudor inh
CC[C@@H](C)[C@H](NC(=O)OC(C)(C)C)c1nnc(S(=O)(=O)Cc2cc(C)ccc2C)o1 | 6µM | - | - | - | 79µM | -
COc1cc2c(cc1OC)CN(CCOc1ccc(Br)cc1)CC2 | - | - | ? | - | - | -
O=C(C1CCCC1)N1CCOC[C@H](Oc2ccc(C(F)(F)F)cc2)C1 | . | . | - | . | . | .
O=C(NCC1CCCO1)c1onc(CSc2ccccc2F)c1C(=O)O (configuration not stated) | - | 79µM | - | - | -[0.501 µM] | -
Cc1cc(Cl)ccc1OCCCc1n[nH]c(=S)n1Cc1ccccc1 | . | . | 16µM | . | . | .
O=c1c(-c2cccs2)nc2cnc(Oc3ccccc3)nc2n1Cc1cccs1 | . | . | - | . | -[0.501 µM] | .
CN(C)C(=O)C1CCc2nnc(C3CCN(C(=O)c4ccccc4)CC3)n21 (configuration not stated) | . | . | -[6.33 µM] | . | . | .
COc1ccc(NC2CCCN(C(=O)COc3ccc(Cl)cc3C)C2)cc1OC (configuration not stated) | - | ? | - | - | 50µM | ?
Cc1ccc(NCCCn2ccc(NC(=O)OCc3ccccc3)nc2=O)cc1C | - | . | - | ? | . | 56µM
